Compounds without any hit were thinned out: in the full panel of roughly 83,000, 20% have a hit.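 In brief: 96-well plates, 48 h treatment, single concentration, percent growth endpoint.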 A number with no mark means an inactive call. Active and inactive are the calls of the source.

The test system of the assay is LOX IMVI melanoma. Description: NCI-60 one-dose screen, 48 h (100 = growth as untreated, 0 = no growth, -100 = all killed). To be noted: 10 µM unless noted. As to the method: Growth inhibition of the LOX IMVI human tumor cell line is measured as a screen for anti-cancer activity. Cells are grown in 96 well plates and exposed to the test compound for 48 hours. Compounds are tested at a single concentration, which is 10^-5 M for most compounds. The reported endpoint is percent growth (GI% or GIPRCNT), where numbers from 0 - 100% represent growth inhibition, and numbers from -100% - 0 represent cell death. For example, a value of 40 represents 60% growth inhibition. A value of 0 means no net growth occurred over the course of the experiment. A value of -40 indicates 40% of cells at the beginning of the experiment died by the end of the experiment. A value of -100 means all cells are dead at the end of the experiment.
NCI-60 Human Tumor Cell Lines Screen was performed using the standard one-dose NCI protocol, which is described in more detail at https://dtp.cancer.gov/discovery_development/nci-60/default.htm.
Compounds with GIPRCNT values below 10 were considered active. Activity score was based on GIPRCNT using the following formula: […]
Score is 0 for GIPRCNT values of 100 or above, 50 for GIPRCNT values of 0, and 100 for GIPRCNT values of -100.
For `Nc1ncc(-c2ccc3ncnc(N4CCc5cc(F)c(Cl)cc54)c3c2)cc1C(F)(F)F`, the growth is 12.7%. In the case of `COc1ccc(S(=O)(=O)Oc2ccc(-c3sc4cc(OS(=O)(=O)c5ccc(OC)cc5)ccc4c3C(=O)c3ccc(OCCN4CCCCC4)cc3)cc2)cc1`, the growth was 101%.

For the molecule `CC(C)CCc1nc2ccc(NCc3ccc(OCCN4CCC(C)CC4)cc3)cc2[nH]1`, the growth is 59.6%.

On to `O=c1oc2ccccc2cc1-c1nn(-c2ccccc2)cc1/C=N/Nc1nc(-c2ccccc2)c(N=Nc2ccccc2)s1`, for which the growth is 70%. For the molecule `C#CCOc1cccc(Nc2ncnc3c(NC(=O)CCl)cccc23)c1`, the growth is -79.7% (active). Take `O=C1c2cccnc2C(=O)c2c1c(C(=O)OCCCN1CCOCC1)c1ccccn21`: the growth is -29.1% (active). To `COc1ccc(C(=O)/C=C/Nc2cc(-c3ccccc3)nn2-c2ccccc2)cc1` belongs 92.9%; to `Cc1ccc(-c2nnc(SCc3nc(N)nc(Nc4ccccc4F)n3)n2-c2ccccc2)cc1`, 100%; to `CN1CCN(Cc2ccc(NC(=O)c3cncc(C#Cc4c(N)ncc5cc(F)ccc45)c3)cc2C(F)(F)F)CC1`, -81.4% (active). As for `NC(=N\N=C/c1ccc(Cl)cc1Cl)/C(N)=N\N=C/c1ccc(Cl)cc1Cl`, the growth was 74%. Consider `COc1cc2cc(Oc3ccc(NC(=O)Nc4ccc(Cl)c(Cl)c4)cc3)c(C)nc2cc1OCCN1CCCCC1`, for which the growth was 99.1%. Regarding `COc1ccc(-c2nc(SCCC(C)C)nc(N/N=C(/C)c3ccc(N)cc3)c2C#N)cc1`, the growth was 91.6%. Turning to `CCOc1ccc(N2C(=O)CCSC2=S)cc1`, the growth is 96.5%. To `CO[C@H]1/C=C/O[C@@]2(C)Oc3c(C)c(O)c4c(O)c(c5c(nc6cc(C)ccn65)c4c3C2=O)NC(=O)/C(C)=C\C=C\[C@H](C)[C@H](O)[C@@H](C)C(O)[C@@H](C)[C@H](OC(C)=O)[C@@H]1C` (stereo not given in full) belongs 95.9%; to `Cc1nn(-c2ccccc2)c(Oc2ccccc2)c1/C=N/NC(=O)Cn1c(=O)sc2ccccc21`, 48.7%.

Regarding `Cn1cc(-c2nc(-c3c[nH]c4ccncc34)cs2)c2cc(F)ccc21`, the growth is -94.5% (active). For `O=C1C2C(c3cccs3)C=C(c3ccc(Cl)cc3)N2C(=S)N1c1ccccc1` (stereo not given), the growth was 98%.

For the molecule `CSc1nn2c(-c3cc4cc(Br)ccc4oc3=O)ccnc2c1C#N`, the growth is 97.4%. As for `CC(C)=CC(=O)C1C(=O)c2ccccc2C1=O`, the growth was 96.8%. `NCCNc1ccc([N+](=O)[O-])cc1`: the growth was 105%. Take `O=C1OCC2=C1C(c1cccc(F)c1)c1cc3c(cc1N2CCO)CCC3` (stereo not given): the growth is 16.2%. As for `C/C(=N\NC(=O)c1ccc(C(C)(C)C)cc1)c1ccc(O)cc1O`, the growth is -4.95% (active). On to `C(=N\Nc1nnc2n1N=C(c1ccccc1)CS2)/c1ccc(OCc2ccccc2)cc1`, for which the growth was 95.8%. To `COc1ccc(-c2cc(-c3ccc(Nc4nc(Nc5ccc(Cl)cc5)nc(Nc5ccc(Cl)cc5)n4)cc3)no2)cc1` belongs 76.3%; to `C#CCOc1cccc(-c2ncnc3cc(NC(=O)CCl)ccc23)c1`, -83.7% (active).

Consider `COc1cccc(NC(=O)c2sc3nc(C)c(C(=O)c4ccccc4)cc3c2N)c1`, for which the growth is 97.8%. `CCOC(=O)c1cnc2sc(-c3ccc(OC)cc3)nc2c1Cl`: the growth was 86.8%. For the molecule `CN1CCN(Cc2ccc(NC(=O)c3cncc(C#Cc4cnc(N)c5ncccc45)c3)cc2Cl)CC1`, the growth is 86.5%. As for `CNC(=O)c1cc(Oc2cccc3nc(NC(=O)Nc4ccc(F)cc4F)ccc23)ccn1`, the growth was 19.8%. Turning to `Cc1nc2cccc(NCc3ccc(C(=O)NO)cc3)c2c(=O)n1-c1ccccc1`, the growth was 26.6%.

Consider `COC(=O)[C@H](C)NC(=O)c1ccc(NC(=O)c2[nH]c(C)c(Cl)c2Cl)c(OCCN)c1`, for which the growth is 96.2%.

As for `O=C(Oc1ccccc1)c1cc(O)c(O)c(O)c1`, the growth is 59.3%. As for `COC(=O)CCc1c(/C=C2\N=C(c3ccc[nH]3)C=C2OC)[nH]c(C)c1C(=O)OCc1ccccc1`, the growth is -52.7% (active). For the molecule `COc1ccc2c(O)cc3c(c2c1)[C@H](CCl)CN3C(=O)c1cc2cc(NC(=O)CCN3CCOCC3)ccc2[se]1`, the growth is -62.5% (active). To `COc1cccc(/C=C2\CCc3ccccc3C2=O)c1` belongs 80.2%. As for `COC(=O)CNC(=O)c1ccc(NC(=O)c2[nH]c(C)c(Cl)c2Cl)c(O[C@H]2CCNC2)c1`, the growth is 94.4%. To `CN(C)CC1C(=O)O[C@H]2[C@H]1CC/C(COC(=O)NCc1ccc(Cn3c(=O)sn(CCCI)c3=O)cc1)=C\CC[C@@]1(C)O[C@@H]21` (stereo not given in full) belongs -75.8% (active); to `Cn1ccnc1C(=O)/C=C/c1ccc(C(=O)Nc2c(F)c(F)c(F)c(F)c2F)cc1`, -83.5% (active); to `C#CCOc1ccc(C2=NN(C)C3N=C(Cl)c4ncn(C)c4N23)cc1OCC#C` (stereo not given), 89.2%. As for `Cc1c(C(=O)C(SC(=S)N2CCOCC2)SC(=S)N2CCOCC2)nnn1-c1ccc([N+](=O)[O-])cc1`, the growth was 108%.

Values taken from PubChem BioAssay (NCI).
